PMC7862700, “An all-to-all approach to the identification of sequence-specific readers for epigenetic DNA modifications on cytosine”

Key:
Assay in all cases: DAPPL (digital affinity profiling via proximity ligation, sequencing); 10 mM Tris-HCl pH 7.5, 50 mM NaCl, 1 mM DTT, 4% glycerol, room temperature, 30 min; GST-TFs on glutathione beads, 16-mer random dsDNA library, 0.1% formaldehyde crosslink after washing; high values mean tight binding
[1] = target: T1, FEV (Homo sapiens, UniProt Q99581 1-238); conditions: protein: recombinant; tags: N-terminal GST; dsDNA, one strand shown
T1 sequence: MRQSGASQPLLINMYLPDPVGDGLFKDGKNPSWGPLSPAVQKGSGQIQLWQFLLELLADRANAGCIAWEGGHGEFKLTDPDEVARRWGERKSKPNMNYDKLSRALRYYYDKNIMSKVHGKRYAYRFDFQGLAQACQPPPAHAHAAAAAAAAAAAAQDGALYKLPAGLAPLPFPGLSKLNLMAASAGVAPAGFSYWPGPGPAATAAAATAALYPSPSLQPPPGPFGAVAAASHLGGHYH
In short: (§1)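 Binding signal is each hexamer's read frequency for a factor divided by its frequency in the tag-only sample. The factors were GST-fused human transcription factors from yeast, captured on glutathione beads, DNA-barcoded and pooled with that sample. Pools were incubated with 200 nmole of a random double-stranded 16-mer DNA library in Tris/NaCl/DTT/glycerol buffer at room temperature for 30 min, then washed, crosslinked with 0.1% formaldehyde, proximity-ligated with BsaI/T4 ligase (1 h, 37 °C), PCR-amplified and sequenced on an Illumina NextSeq500.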

[2] = target: ETV5 (Homo sapiens, UniProt P41161 1-510); conditions: protein: recombinant; tags: N-terminal GST; dsDNA, one strand shown
Sequence of ETV5 (P41161 whole entry): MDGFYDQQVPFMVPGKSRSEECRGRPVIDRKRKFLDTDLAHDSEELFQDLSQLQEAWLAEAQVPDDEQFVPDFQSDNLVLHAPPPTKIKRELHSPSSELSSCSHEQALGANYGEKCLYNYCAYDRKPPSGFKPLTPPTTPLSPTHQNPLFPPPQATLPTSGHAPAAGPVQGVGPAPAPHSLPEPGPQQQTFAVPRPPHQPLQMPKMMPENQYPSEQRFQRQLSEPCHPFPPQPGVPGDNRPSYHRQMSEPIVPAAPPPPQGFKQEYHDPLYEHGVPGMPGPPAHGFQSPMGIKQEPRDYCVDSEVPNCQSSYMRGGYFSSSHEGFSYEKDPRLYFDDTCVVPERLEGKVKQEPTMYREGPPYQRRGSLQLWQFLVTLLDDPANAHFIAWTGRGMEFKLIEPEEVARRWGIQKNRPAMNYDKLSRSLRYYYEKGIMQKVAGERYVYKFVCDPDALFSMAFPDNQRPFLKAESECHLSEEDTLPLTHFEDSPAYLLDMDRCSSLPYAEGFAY
In short: as §1

[3] = target: HSF1 (Homo sapiens, UniProt Q00613 1-529); conditions: protein: recombinant; tags: N-terminal GST; chain copies: 3; dsDNA, one strand shown
Sequence of HSF1 (Q00613 whole entry): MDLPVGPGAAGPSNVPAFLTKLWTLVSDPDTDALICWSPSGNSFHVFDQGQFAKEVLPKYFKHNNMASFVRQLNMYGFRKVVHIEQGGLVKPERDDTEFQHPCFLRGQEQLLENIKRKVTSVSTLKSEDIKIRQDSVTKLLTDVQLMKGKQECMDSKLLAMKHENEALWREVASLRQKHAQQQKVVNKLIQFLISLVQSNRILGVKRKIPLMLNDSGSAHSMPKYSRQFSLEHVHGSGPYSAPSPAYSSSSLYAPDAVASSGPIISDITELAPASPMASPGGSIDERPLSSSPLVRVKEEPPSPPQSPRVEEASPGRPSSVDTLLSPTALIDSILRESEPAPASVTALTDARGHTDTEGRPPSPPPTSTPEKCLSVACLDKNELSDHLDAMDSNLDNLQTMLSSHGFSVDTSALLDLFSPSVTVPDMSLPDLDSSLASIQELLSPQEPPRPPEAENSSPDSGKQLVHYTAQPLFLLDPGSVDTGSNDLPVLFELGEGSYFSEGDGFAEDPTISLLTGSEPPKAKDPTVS
In short: as §1

[4] = target: ELF4 (Homo sapiens, UniProt Q99607 1-663); conditions: protein: recombinant; tags: N-terminal GST; dsDNA, one strand shown
Sequence of ELF4 (Q99607 whole entry): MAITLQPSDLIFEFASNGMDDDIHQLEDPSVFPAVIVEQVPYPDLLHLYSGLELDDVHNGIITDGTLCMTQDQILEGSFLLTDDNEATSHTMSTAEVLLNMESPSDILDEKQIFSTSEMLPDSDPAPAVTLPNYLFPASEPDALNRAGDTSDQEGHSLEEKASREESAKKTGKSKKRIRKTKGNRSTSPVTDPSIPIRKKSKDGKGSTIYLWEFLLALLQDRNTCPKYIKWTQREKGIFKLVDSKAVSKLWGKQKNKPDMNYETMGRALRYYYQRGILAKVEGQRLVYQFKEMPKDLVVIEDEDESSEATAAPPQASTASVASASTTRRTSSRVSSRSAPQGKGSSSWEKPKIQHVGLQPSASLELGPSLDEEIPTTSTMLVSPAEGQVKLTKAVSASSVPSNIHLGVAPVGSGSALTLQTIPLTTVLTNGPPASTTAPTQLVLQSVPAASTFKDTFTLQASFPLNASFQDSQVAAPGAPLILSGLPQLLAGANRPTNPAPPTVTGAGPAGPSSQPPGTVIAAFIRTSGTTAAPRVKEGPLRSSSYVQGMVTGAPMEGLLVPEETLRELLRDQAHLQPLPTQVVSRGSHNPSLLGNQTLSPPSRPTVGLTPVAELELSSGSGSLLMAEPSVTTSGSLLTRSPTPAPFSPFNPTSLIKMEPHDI
In short: as §1

[5] = target: T2, ELK4 (Homo sapiens, UniProt P28324-2 1-405); conditions: protein: recombinant; tags: N-terminal GST; dsDNA, one strand shown
T2 sequence: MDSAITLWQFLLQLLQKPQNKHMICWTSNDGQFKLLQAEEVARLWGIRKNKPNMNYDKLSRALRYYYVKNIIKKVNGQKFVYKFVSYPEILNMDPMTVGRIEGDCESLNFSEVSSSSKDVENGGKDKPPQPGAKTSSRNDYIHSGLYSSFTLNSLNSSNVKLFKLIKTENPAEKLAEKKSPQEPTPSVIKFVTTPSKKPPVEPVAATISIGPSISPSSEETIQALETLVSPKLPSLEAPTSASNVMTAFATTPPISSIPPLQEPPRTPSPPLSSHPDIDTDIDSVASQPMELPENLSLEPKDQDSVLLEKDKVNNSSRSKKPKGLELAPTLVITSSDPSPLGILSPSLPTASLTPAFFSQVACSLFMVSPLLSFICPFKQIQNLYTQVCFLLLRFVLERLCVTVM
In short: as §1

[6] = target: T3, ETV2 (Homo sapiens, UniProt O00321 1-342); conditions: protein: recombinant; tags: N-terminal GST; dsDNA, one strand shown
T3 sequence: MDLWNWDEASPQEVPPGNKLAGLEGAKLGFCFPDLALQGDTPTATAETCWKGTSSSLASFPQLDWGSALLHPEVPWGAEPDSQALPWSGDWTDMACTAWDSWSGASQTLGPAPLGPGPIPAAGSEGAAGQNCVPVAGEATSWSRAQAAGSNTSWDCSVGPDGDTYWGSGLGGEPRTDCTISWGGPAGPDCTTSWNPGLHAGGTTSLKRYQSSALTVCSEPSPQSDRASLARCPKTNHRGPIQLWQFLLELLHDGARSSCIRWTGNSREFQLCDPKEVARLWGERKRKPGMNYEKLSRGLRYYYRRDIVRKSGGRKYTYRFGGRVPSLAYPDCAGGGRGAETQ
In short: as §1

[7] = target: T4, ELF3 (Homo sapiens, UniProt P78545 1-371); conditions: protein: recombinant; tags: N-terminal GST; dsDNA, one strand shown
T4 sequence: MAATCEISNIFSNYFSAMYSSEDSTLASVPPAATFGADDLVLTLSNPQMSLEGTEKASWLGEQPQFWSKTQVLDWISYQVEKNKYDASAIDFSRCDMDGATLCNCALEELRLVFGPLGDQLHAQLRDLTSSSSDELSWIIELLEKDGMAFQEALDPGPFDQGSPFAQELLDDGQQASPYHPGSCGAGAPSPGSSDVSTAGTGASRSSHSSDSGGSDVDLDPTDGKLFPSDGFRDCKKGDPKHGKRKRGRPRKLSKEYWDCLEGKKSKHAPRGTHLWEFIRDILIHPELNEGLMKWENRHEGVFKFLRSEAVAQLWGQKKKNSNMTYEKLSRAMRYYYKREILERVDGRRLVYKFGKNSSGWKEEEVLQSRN
In short: as §1

[8] = target: CRX (Homo sapiens, UniProt O43186 1-299); conditions: protein: recombinant; tags: N-terminal GST; dsDNA, one strand shown
Sequence of CRX (O43186 whole entry): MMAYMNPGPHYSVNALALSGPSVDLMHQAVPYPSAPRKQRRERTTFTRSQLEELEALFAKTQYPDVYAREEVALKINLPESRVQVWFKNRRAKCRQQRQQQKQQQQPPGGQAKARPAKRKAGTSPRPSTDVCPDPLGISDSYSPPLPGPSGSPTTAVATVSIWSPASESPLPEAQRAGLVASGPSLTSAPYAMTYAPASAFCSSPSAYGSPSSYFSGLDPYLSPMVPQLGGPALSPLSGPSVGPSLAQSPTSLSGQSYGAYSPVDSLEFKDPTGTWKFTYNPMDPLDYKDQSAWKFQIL
In short: as §1

[9] = target: ETV1 (Homo sapiens, UniProt P50549 1-477); conditions: protein: recombinant; tags: N-terminal GST; dsDNA, one strand shown
Sequence of ETV1 (P50549 whole entry): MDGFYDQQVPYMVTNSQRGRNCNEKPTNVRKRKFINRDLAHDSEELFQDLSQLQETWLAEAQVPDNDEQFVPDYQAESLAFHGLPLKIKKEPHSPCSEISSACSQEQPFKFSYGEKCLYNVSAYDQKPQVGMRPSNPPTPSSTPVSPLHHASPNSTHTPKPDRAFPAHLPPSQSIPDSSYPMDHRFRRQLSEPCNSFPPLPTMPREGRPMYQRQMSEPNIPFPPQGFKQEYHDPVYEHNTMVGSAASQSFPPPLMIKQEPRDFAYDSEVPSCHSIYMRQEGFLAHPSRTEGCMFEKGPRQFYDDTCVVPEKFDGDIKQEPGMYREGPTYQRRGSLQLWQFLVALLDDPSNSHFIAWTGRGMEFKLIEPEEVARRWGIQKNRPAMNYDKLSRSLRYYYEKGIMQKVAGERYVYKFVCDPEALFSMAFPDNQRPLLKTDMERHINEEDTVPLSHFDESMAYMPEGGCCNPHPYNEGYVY
In short: as §1

[10] = target: T5, ERF (Homo sapiens, UniProt P50548 1-548); conditions: protein: recombinant; tags: N-terminal GST; dsDNA, one strand shown
T5 sequence: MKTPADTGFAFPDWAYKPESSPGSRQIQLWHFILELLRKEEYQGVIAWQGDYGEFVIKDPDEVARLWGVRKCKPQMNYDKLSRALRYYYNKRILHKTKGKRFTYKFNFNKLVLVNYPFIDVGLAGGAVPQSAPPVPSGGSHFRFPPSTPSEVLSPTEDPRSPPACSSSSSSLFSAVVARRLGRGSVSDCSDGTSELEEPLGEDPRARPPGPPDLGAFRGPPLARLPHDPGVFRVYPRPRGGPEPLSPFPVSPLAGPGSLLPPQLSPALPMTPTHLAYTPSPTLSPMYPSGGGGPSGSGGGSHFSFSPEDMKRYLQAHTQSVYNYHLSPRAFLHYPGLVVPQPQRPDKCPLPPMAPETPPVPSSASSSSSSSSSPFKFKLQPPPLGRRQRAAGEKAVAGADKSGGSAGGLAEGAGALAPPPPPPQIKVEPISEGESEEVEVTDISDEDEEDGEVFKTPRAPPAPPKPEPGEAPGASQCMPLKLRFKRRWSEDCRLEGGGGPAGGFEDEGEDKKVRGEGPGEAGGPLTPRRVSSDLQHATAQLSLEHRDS
In short: as §1

[11] = target: T6, ETV3L (Homo sapiens, UniProt Q6ZN32 1-361); conditions: protein: recombinant; tags: N-terminal GST; dsDNA, one strand shown
T6 sequence: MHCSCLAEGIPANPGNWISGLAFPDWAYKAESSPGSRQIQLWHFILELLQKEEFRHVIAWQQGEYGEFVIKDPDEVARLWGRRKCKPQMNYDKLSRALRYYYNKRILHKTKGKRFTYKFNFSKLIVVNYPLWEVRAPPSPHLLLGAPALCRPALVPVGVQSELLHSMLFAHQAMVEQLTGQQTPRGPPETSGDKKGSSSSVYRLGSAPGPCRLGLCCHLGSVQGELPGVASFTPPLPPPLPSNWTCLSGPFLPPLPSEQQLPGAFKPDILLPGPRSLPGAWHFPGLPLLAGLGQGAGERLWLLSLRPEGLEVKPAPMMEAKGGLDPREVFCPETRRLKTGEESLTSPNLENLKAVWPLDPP
In short: as §1

[12] = target: T7, ETS2 (Homo sapiens, UniProt P15036 1-469); conditions: protein: recombinant; tags: N-terminal GST; dsDNA, one strand shown
T7 sequence: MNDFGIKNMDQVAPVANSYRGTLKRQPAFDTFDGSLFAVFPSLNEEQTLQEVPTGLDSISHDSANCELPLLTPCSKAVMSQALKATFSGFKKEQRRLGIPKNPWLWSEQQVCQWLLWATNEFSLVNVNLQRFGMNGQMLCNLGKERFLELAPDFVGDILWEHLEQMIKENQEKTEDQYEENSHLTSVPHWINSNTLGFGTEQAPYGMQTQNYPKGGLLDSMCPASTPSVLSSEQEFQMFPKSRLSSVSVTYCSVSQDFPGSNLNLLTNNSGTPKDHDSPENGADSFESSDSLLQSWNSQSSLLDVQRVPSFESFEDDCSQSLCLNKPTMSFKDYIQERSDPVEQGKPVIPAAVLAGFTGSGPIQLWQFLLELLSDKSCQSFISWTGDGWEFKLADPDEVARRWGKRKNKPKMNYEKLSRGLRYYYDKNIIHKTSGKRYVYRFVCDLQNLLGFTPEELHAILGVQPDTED
In short: as §1

[13] = target: T8, SPDEF (Homo sapiens, UniProt O95238 1-335); conditions: protein: recombinant; tags: N-terminal GST; dsDNA, one strand shown
T8 sequence: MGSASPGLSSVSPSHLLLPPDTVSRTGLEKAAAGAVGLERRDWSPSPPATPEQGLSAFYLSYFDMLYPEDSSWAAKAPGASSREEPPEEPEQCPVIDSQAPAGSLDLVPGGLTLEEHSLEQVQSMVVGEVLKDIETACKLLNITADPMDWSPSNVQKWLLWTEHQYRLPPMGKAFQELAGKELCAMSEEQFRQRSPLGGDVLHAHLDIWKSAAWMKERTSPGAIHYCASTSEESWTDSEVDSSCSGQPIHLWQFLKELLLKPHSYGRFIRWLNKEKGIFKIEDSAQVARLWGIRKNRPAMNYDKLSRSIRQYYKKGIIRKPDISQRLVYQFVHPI
In short: as §1

[14] = target: T9, ETV7 (Homo sapiens, UniProt Q9Y603 1-341); conditions: protein: recombinant; tags: N-terminal GST; dsDNA, one strand shown
T9 sequence: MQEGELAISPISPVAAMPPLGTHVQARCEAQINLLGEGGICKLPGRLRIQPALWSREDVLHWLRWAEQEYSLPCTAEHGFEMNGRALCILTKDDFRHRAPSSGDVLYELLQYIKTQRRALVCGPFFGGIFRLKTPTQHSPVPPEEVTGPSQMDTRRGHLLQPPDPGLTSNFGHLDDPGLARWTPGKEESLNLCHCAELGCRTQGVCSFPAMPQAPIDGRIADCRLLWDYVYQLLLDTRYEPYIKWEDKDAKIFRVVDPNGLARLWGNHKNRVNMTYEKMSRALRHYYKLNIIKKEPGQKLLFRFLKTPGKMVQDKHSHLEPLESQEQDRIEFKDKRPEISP
In short: as §1

[15] = target: T10, ELF5 (Homo sapiens, UniProt Q9UKW6-2 1-255); conditions: protein: recombinant; tags: N-terminal GST; dsDNA, one strand shown
T10 sequence: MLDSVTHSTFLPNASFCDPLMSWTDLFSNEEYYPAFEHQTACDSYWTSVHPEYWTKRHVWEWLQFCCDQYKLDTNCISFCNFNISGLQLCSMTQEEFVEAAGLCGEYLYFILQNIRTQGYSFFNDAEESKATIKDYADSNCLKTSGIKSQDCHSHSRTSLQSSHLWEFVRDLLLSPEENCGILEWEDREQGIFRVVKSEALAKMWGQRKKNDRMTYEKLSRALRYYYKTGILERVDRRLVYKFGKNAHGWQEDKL
In short: as §1

[16] = target: T11, ETV3 (Homo sapiens, UniProt P41162-2 1-143); conditions: protein: recombinant; tags: N-terminal GST; dsDNA, one strand shown
T11 sequence: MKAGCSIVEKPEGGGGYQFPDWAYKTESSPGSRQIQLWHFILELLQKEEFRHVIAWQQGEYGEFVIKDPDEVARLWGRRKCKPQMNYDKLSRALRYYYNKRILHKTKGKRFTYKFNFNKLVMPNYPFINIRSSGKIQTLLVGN
In short: as §1

[17] = target: ETV6 (Homo sapiens, UniProt P41212 1-452); conditions: protein: recombinant; tags: N-terminal GST; dsDNA, one strand shown
Sequence of ETV6 (P41212 whole entry): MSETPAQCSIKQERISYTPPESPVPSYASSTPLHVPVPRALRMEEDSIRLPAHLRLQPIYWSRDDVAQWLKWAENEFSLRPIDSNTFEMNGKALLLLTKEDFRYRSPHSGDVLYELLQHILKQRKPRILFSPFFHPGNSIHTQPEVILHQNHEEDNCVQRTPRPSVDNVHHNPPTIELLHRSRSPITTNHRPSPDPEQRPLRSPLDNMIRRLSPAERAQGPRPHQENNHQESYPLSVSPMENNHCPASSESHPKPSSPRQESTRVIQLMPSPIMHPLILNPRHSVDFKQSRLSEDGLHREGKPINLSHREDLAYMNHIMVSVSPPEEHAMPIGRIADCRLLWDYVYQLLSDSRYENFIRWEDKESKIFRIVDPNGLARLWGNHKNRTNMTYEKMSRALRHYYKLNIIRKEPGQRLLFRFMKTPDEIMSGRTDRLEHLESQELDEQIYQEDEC
In short: as §1

Row | Sequence | binding signal [1] | binding signal [2] | binding signal [3] | binding signal [4] | binding signal [5] | binding signal [6] | binding signal [7] | binding signal [8] | binding signal [9] | binding signal [10] | binding signal [11] | binding signal [12] | binding signal [13] | binding signal [14] | binding signal [15] | binding signal [16] | binding signal [17]
1 | ATAGCA | 1.13 fold enrichment (6-mer frequency, TF over GST control) | 1.17 fold enrichment (6-mer frequency, TF over GST control) | 1.02 fold enrichment (6-mer frequency, TF over GST control) | 1.16 fold enrichment (6-mer frequency, TF over GST control) | 1.15 fold enrichment (6-mer frequency, TF over GST control) | 1.13 fold enrichment (6-mer frequency, TF over GST control) | 1.25 fold enrichment (6-mer frequency, TF over GST control) | 1.07 fold enrichment (6-mer frequency, TF over GST control) | 1.1 fold enrichment (6-mer frequency, TF over GST control) | 1.24 fold enrichment (6-mer frequency, TF over GST control) | 1.19 fold enrichment (6-mer frequency, TF over GST control) | 1.22 fold enrichment (6-mer frequency, TF over GST control) | 1.12 fold enrichment (6-mer frequency, TF over GST control) | 1.06 fold enrichment (6-mer frequency, TF over GST control) | 1.16 fold enrichment (6-mer frequency, TF over GST control) | 1.19 fold enrichment (6-mer frequency, TF over GST control) | 1.18 fold enrichment (6-mer frequency, TF over GST control)
2 | CTAGTA | 1.04 fold enrichment (6-mer frequency, TF over GST control) | 1.08 fold enrichment (6-mer frequency, TF over GST control) | 1.86 fold enrichment (6-mer frequency, TF over GST control) | 1.07 fold enrichment (6-mer frequency, TF over GST control) | 1.09 fold enrichment (6-mer frequency, TF over GST control) | 1.1 fold enrichment (6-mer frequency, TF over GST control) | 1.18 fold enrichment (6-mer frequency, TF over GST control) | 1.38 fold enrichment (6-mer frequency, TF over GST control) | 1.04 fold enrichment (6-mer frequency, TF over GST control) | 1.17 fold enrichment (6-mer frequency, TF over GST control) | 1.08 fold enrichment (6-mer frequency, TF over GST control) | 1.18 fold enrichment (6-mer frequency, TF over GST control) | 1.11 fold enrichment (6-mer frequency, TF over GST control) | 1.11 fold enrichment (6-mer frequency, TF over GST control) | 1.08 fold enrichment (6-mer frequency, TF over GST control) | 1.13 fold enrichment (6-mer frequency, TF over GST control) | 1.12 fold enrichment (6-mer frequency, TF over GST control)
